Experimental data: PubChem BioAssay AID591 (National Center for Advancing Translational Sciences (NCATS), 2007)
The whole screen tested about 59,000 compounds, of which about 60 (0.1%) were called active. No rule for the calls is given here. This excerpt belongs to a sample that is enriched for actives.

Assay: qHTS Assay for Spectroscopic Profiling in A488 Spectral Region
Conditions: compound autofluorescence
In short: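 Compound autofluorescence was read in 100 mM Tris pH 8.0 after 15 min at room temperature, ex 480 nm/em 540 nm. Intensities were converted to A488 dye-equivalent concentration using an on-plate six-point A488 standard curve.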

[1] = max dye equivalency: Compound Type: qHTS ECL - SigmaAldrich, active compounds read high unless noted, outcome: dye equivalency, Compound Type: qHTS ECL - MLSMR unless noted

For `COCCn1c(=O)c(-c2cccc(F)c2)nc2cncnc21`, the outcome [1] was “inactive [dye equivalency, Compound Type: qHTS ECL - Pharmacopeia]”.
For `CCCn1c(SCC(N)=O)nnc1C(C)C`, the outcome [1] was “inactive”.
With `C=CCNC(=O)CCCC(=O)NCC=C` the outcome [1] was “inactive [dye equivalency, Compound Type: qHTS ECL - DPISMR]”.
With `CN1CCN2c3ccccc3Cc3ccccc3[C@@H]2C1` the outcome (dye equivalency, Compound Type: qHTS ECL - Prestwick) was “inactive” and the outcome (dye equivalency, Compound Type: qHTS ECL - SigmaAldrich) was “inactive”.
For `CSc1nc(O)c(Cc2ccccc2)c(=O)[nH]1`, the outcome [1] was “inactive”.
In the case of `O=C(Cn1c(-c2ccc(Cl)cc2)noc1=O)N1CCN(c2ccccc2F)CC1`, the outcome [1] is reported as “inactive”.
With `CCN(Cc1cc2cc(C)ccc2[nH]c1=O)S(=O)(=O)c1ccccc1` the outcome [1] was “inactive”.
In the case of `CCCCOc1ccc(Cl)cc1CSc1nncn1N`, the outcome [1] is reported as “inactive [dye equivalency, Compound Type: qHTS ECL - DPISMR]”.
For `O=c1cc(-c2ccccc2)[nH]c2nc(Cl)ccc12`, the outcome [1] was “inactive [dye equivalency, Compound Type: qHTS ECL - SigmaAldrich]”.
In the case of `CN(C)c1cc2c(Nc3ccc4c(cnn4Cc4ccccc4)c3)ncnc2cn1`, the outcome [1] is reported as “inactive [dye equivalency, Compound Type: qHTS ECL - SigmaAldrich]”.
For `CS(=O)(=O)N(CC(=O)NCc1ccco1)c1ccc2c(c1)OCO2`, the outcome [1] was “inactive [dye equivalency, Compound Type: qHTS ECL - DPISMR]”.
In the case of `Cn1cccc1C(=O)N1CCC2(CC1)CN(c1cccc(-c3ccccc3)c1)C2`, the outcome [1] is reported as “inactive [dye equivalency, Compound Type: qHTS ECL - Pharmacopeia]”.
With `CN1CCc2[nH]nc(-c3n[nH]c4c3CN(C)CC4)c2C1` the outcome [1] was “inactive [dye equivalency, Compound Type: qHTS ECL - NCI]”.
For `O=C(Nc1nn(Cc2ccccc2F)cc1Br)c1cccs1`, the outcome [1] was “inactive [dye equivalency, Compound Type: qHTS ECL - DPISMR]”.
For `CCOC(=O)N1CCC(C(N)=O)CC1`, the outcome [1] was “inactive”.
For `CCOC(=O)C1(Cc2ccc(O)cc2)NC(c2ccccc2F)C2C(=O)N(C)C(=O)C21` (stereo unspecified), the outcome [1] was “inactive”.
With `CC[C@H](c1ccccc1)c1cc(C(C)(C)C)cc(C(C)(C)C)c1O` the outcome [1] was “inactive [dye equivalency, Compound Type: qHTS ECL - NCI]”.
With `CCc1nnc(NC(=O)CSc2nnc(COc3ccc(C#N)cc3)n2-c2ccccc2)s1` the outcome [1] was “inactive”.
In the case of `COc1cc([C@H]2c3cc4c(cc3[C@@H](O[C@@H]3O[C@H]5CO[C@@H](C)O[C@]5(O)C[C@H]3O)[C@@H]3COC(=O)[C@H]23)OCO4)cc(OC)c1O`, the outcome [1] is reported as “inactive [dye equivalency, Compound Type: qHTS ECL - SigmaAldrich]”.
With `Cc1ccc(S(=O)(=O)N2CCN(Cc3cccc(C)c3O)CC2)cc1` the outcome [1] was “inactive”.
For `CCOc1ccc(N=NS(=O)(=O)O)cc1`, the outcome [1] was “inactive [dye equivalency, Compound Type: qHTS ECL - NCI]”.
In the case of `COc1ccc(OCC(=O)OCCN(C)C)cc1`, the outcome [1] is reported as “inactive”.
For `COc1cccc(Cn2c(=O)c(CCc3ccccc3)nc3cnc(N(C)C)nc32)c1`, the outcome [1] was “inactive [dye equivalency, Compound Type: qHTS ECL - Pharmacopeia]”.
With `COCCn1c(=O)c(CCc2ccccc2)nc2cnc(N3CCNCC3)nc21` the outcome [1] was “inactive [dye equivalency, Compound Type: qHTS ECL - Pharmacopeia]”.
In the case of `CN(C)c1ccc(CNC23CN4CN(CN(C4)C2)C3)cc1`, the outcome [1] is reported as “inactive [dye equivalency, Compound Type: qHTS ECL - DPISMR]”.
With `O=C(Oc1ccc2c(c1)CN(Cc1ccccc1)CO2)c1ccccc1` the outcome [1] was “inactive [dye equivalency, Compound Type: qHTS ECL - NCI]”.
With `CCCOc1ccccc1C(=O)NCCCC(=O)O` the outcome [1] was “inactive”.
In the case of `COCCn1c(=O)c(-c2cccs2)nc2cnc(N3CCN(C)CC3)nc21`, the outcome [1] is reported as “inactive [dye equivalency, Compound Type: qHTS ECL - Pharmacopeia]”.
With `CCC(C)n1[nH]c(=O)cc1N` (stereo unspecified) the outcome [1] was “inactive”.
For `Cc1cc(C)c2c(c1)c(C)cc1nnc(SCC(=O)NCc3ccco3)n12`, the outcome [1] was “inactive”.
With `Cc1ccc(S(=O)(=O)Nc2ccccc2CNc2c(C)n(C)n(-c3ccccc3)c2=O)cc1` the outcome [1] was “inactive”.
For `FC(F)(F)c1cccc(Nc2ncnc3ccccc23)c1`, the outcome [1] was “inactive [dye equivalency, Compound Type: qHTS ECL - DPISMR]”.
In the case of `Cc1cnc(CNc2cc(-c3c(C)noc3C)ncn2)cn1`, the outcome [1] is reported as “inactive [dye equivalency, Compound Type: qHTS ECL - Pharmacopeia]”.
With `CC(=O)c1c(C)[nH]c(C(=O)NCCCN2CCCC2)c1C` the outcome [1] was “inactive”.
For `COCCn1c(=O)c(-c2ccc(OC)cc2)nc2cnc(Oc3cccc(Cl)c3)nc21`, the outcome [1] was “inactive [dye equivalency, Compound Type: qHTS ECL - Pharmacopeia]”.
For `O=C(CCS(=O)(=O)c1cccc2nonc12)NCCc1ccccc1Cl`, the outcome [1] was “inactive”.
In the case of `Cn1cc(-c2nc3cnc(N4CCNCC4)nc3n(CCc3ccccc3)c2=O)c2ccccc21`, the outcome [1] is reported as “inactive [dye equivalency, Compound Type: qHTS ECL - Pharmacopeia]”.
In the case of `O=c1c(-c2ccc(F)cc2)nc2cncnc2n1-c1ccccc1`, the outcome [1] is reported as “inactive [dye equivalency, Compound Type: qHTS ECL - Pharmacopeia]”.
For `O=C(c1cccc(F)c1)N1CCC2(CC1)CCN(c1ccccc1)CC2`, the outcome [1] was “inactive [dye equivalency, Compound Type: qHTS ECL - Pharmacopeia]”.
For `CN(C)C(=O)c1ccc(-c2cncnc2Nc2ccccc2)cc1`, the outcome [1] was “inactive [dye equivalency, Compound Type: qHTS ECL - Pharmacopeia]”.
With `COc1ccc(C(=O)N2CCC[C@@]3(CCN(C(=O)NC(C)C)C3)C2)cc1` the outcome [1] was “inactive [dye equivalency, Compound Type: qHTS ECL - Pharmacopeia]”.
For `CC(C)NC(=O)N1CCC2(CC1)CCN(C(=O)c1cccn1C)CC2`, the outcome [1] was “inactive [dye equivalency, Compound Type: qHTS ECL - Pharmacopeia]”.
With `Nc1ccc2c3c(cccc13)C(=O)NC2=O` the max dye equivalency [1] was 95 nM (active).
With `CCOc1cc(S(=O)(=O)NC2CC(C)(C)NC(C)(C)C2)ccc1F` the outcome [1] was “inactive [dye equivalency, Compound Type: qHTS ECL - DPISMR]”.
With `CCn1ccnc1C[C@@H]1COc2ccccc2O1` the outcome [1] was “inactive [dye equivalency, Compound Type: qHTS ECL - SigmaAldrich]”.
In the case of `O=C1c2ccccc2C(=O)N1c1ccccc1S(=O)C(F)(F)F` (stereo unspecified), the outcome [1] is reported as “inactive [dye equivalency, Compound Type: qHTS ECL - DPISMR]”.
For `CCOC(=O)c1c(N)c(C#N)nn1-c1ccccc1C(=O)OC`, the outcome [1] was “inactive [dye equivalency, Compound Type: qHTS ECL - DPISMR]”.
With `O=c1c(-c2ccc(F)cc2)nc2cnc(N3CCNCC3)nc2n1Cc1cccs1` the outcome [1] was “inactive [dye equivalency, Compound Type: qHTS ECL - Pharmacopeia]”.
In the case of `Brc1ccc(Nc2c3c(nc4ncnn24)CCC3)cc1`, the outcome [1] is reported as “inactive”.
For `Cc1nc2cnc(Nc3ccccc3)nc2n(Cc2ccc(F)cc2)c1=O`, the outcome [1] was “inactive [dye equivalency, Compound Type: qHTS ECL - Pharmacopeia]”.
In the case of `Cc1nc2cnc(Oc3cccc(Cl)c3)nc2n(C2CC2)c1=O`, the outcome [1] is reported as “inactive [dye equivalency, Compound Type: qHTS ECL - Pharmacopeia]”.
For `Cc1cc(C)n2nc(C(=O)Oc3ccc4c(c3)OCO4)nc2n1`, the outcome [1] was “inactive”.
In the case of `COc1ccc(CCN2C(=O)c3[nH]nc(-c4ccccc4O)c3C2c2ccc(C)cc2)cc1OC` (stereo unspecified), the outcome [1] is reported as “inactive [dye equivalency, Compound Type: qHTS ECL - DPISMR]”.
In the case of `Cn1c(=O)[nH]c(=O)c2c1nc(NCCCn1ccnc1)n2Cc1cccc(Br)c1`, the outcome [1] is reported as “inactive [dye equivalency, Compound Type: qHTS ECL - DPISMR]”.
For `CNC(=O)NCCN1CCCC1=O`, the outcome [1] was “inactive”.
For `CCOC(=O)c1cc2n(c1C)-c1ccccc1C2=O`, the outcome [1] was “inactive”.
For `COCCn1c(=O)c(-c2ccccc2)nc2cnc(N3CCOCC3)nc21`, the outcome [1] was “inactive [dye equivalency, Compound Type: qHTS ECL - Pharmacopeia]”.
In the case of `Cc1c(C)c2cc3c4c(oc3c(C)c2oc1=O)CCCC4`, the outcome [1] is reported as “inactive”.
In the case of `COc1ccc2nc(NC3=NCN(CC4CCCO4)CN3)nc(C)c2c1` (stereo unspecified), the outcome [1] is reported as “inactive”.
With `Cc1noc(C)c1S(=O)(=O)Nc1ccc(C(=O)O)cc1` the outcome [1] was “inactive [dye equivalency, Compound Type: qHTS ECL - DPISMR]”.
In the case of `CC(c1ccco1)N(C(=O)c1ccc(S(=O)(=O)N2CCCCC2)cc1)c1ccccn1` (stereo unspecified), the outcome [1] is reported as “inactive”.
In the case of `CCCc1cc(=O)[nH]c(SCc2ccc(C#N)cc2)n1`, the outcome [1] is reported as “inactive [dye equivalency, Compound Type: qHTS ECL - DPISMR]”.
For `O=C1c2ccncc2C(=O)N1C1CCCCC1`, the outcome [1] was “inactive”.
In the case of `CCCC1C(c2ccccc2)C(C#N)(C#N)C2(C#N)CC1(N)NC2=O` (stereo unspecified), the outcome [1] is reported as “inactive [dye equivalency, Compound Type: qHTS ECL - DPISMR]”.
For `O=c1c(-c2cc(F)cc(F)c2)nc2cnc(Oc3ccccc3)nc2n1C[C@H]1CCCO1`, the outcome [1] was “inactive [dye equivalency, Compound Type: qHTS ECL - Pharmacopeia]”.
For `COc1ccc(-c2nc3cnc(Oc4ccccc4)nc3n(Cc3cccs3)c2=O)cc1`, the outcome [1] was “inactive [dye equivalency, Compound Type: qHTS ECL - Pharmacopeia]”.
With `CC(C)NC(=O)N1CC[C@@]2(CCCN(C(=O)c3cccc(F)c3)C2)C1` the max dye equivalency [1] was 33 nM [Compound Type: qHTS ECL - Pharmacopeia, active compounds read high] (active).
For `CS(=O)(=O)c1ccc2nc(NC(=O)CN3CCCCCC3)sc2c1`, the outcome [1] was “inactive”.
In the case of `Cc1cccc(N2CCN(C(c3ccccc3)c3nnnn3CC3CCCO3)CC2)c1C` (stereo unspecified), the outcome [1] is reported as “inactive”.
For `CCN(Cc1nc2ccccc2c(=O)[nH]1)Cc1cc(=O)oc2cc(C)c(C)cc12`, the outcome [1] was “inactive”.
For `CC(=O)c1sc2nc(SCC(=O)N3CCCCC3)[nH]c(=O)c2c1C`, the outcome [1] was “inactive [dye equivalency, Compound Type: qHTS ECL - DPISMR]”.
In the case of `CCOc1ccccc1NC(=O)Nc1cc(OC)ccc1OC`, the outcome [1] is reported as “inactive [dye equivalency, Compound Type: qHTS ECL - DPISMR]”.
With `CCNC(=O)CCc1nc(-c2ccc(C(C)(C)C)cc2)no1` the outcome [1] was “inactive [dye equivalency, Compound Type: qHTS ECL - DPISMR]”.
In the case of `CCNc1ncc2nc(CCc3ccccc3)c(=O)n(-c3ccc(OC)cc3)c2n1`, the outcome [1] is reported as “inactive [dye equivalency, Compound Type: qHTS ECL - Pharmacopeia]”.
For `CN1[C@H]2CC(OC(=O)[C@@H](CO)c3ccccc3)C[C@H]1[C@H]1O[C@H]12` (stereo partly specified), the outcome [1] was “inactive [dye equivalency, Compound Type: qHTS ECL - Prestwick]”.
